An excerpt weighted towards active compounds, which were near 9.5% of everything screened.
HPGD block: qHTS Assay for Inhibitors of HPGD (15-Hydroxyprostaglandin Dehydrogenase). 15-hydroxyprostaglandin dehydrogenase [NAD(+)] (Homo sapiens), P15428. purified HPGD, NADH fluorescence kinetic, PGE2 substrate. Potency, µM, hits mostly inhibitors. 4.3% of 150,000 active. AID 894, 2007; active = well fitted inhibition curve with a large enough effect, not every such curve was filed as active; inconclusive = small, poorly fitted or top-dose-only effect, or another doubt; inactive = no such curve, though single readings can be large or run the other way
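20 nM HPGD preincubated 15 min at room temperature with compound in 50 mM Tris-HCl pH 8, 0.01% Tween 20. Started with 1 mM NAD+ and 30 uM prostaglandin E2; NADH fluorescence (360/450 nm) read 5 times over 30-s intervals, last minus first.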
Tau fluor cs: Counterscreen qHTS for Inhibitors of Tau Fibril Formation, Fluorescence Polarization | tau K18 P301L Alexa594 fluorescence, heparin fibrillization | Potency, µM (series often up to 57.7 µM) | 0.93% of 280,000 active | AID 1463, 2008; also: nearly all actives have a fitted effect of over 55% in size
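Human K18 P301L tau (15 uM unlabeled plus 0.24 uM Alexa 594-labeled, final) in 100 mM sodium acetate pH 7 was mixed with compound and 20 uM heparin and incubated 6 hr at 37 C.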
NPSR antag: qHTS Assay for Antagonists of the Neuropeptide S Receptor: cAMP Signal Transduction | Q6W5P4 | CHO-NPSR cells, cAMP TR-FRET, antagonist mode | Potency, µM (top dose mostly 38.3 µM), actives largely listed as inhibitors | 1% of 220,000 active | AID 1461, 2008; also: nearly all actives have a fitted effect of over 50% in size
ALDH1A1 block: qHTS Assay for Inhibitors of Aldehyde Dehydrogenase 1 (ALDH1A1); Aldehyde dehydrogenase 1A1 (Homo sapiens), P00352; Purified ALDH1A1, NADH fluorescence, propionaldehyde substrate; Potency, µM (highest dose often 75.3 µM), hits mostly inhibitors; 7.3% of 220,000 active; active = well fitted inhibition curve with a large enough effect, not every such curve was filed as active; inconclusive = small, poorly fitted or top-dose-only effect, or another doubt; inactive = no such curve, though single readings can be large or run the other way
Target sequence (P00352 whole entry, looked up): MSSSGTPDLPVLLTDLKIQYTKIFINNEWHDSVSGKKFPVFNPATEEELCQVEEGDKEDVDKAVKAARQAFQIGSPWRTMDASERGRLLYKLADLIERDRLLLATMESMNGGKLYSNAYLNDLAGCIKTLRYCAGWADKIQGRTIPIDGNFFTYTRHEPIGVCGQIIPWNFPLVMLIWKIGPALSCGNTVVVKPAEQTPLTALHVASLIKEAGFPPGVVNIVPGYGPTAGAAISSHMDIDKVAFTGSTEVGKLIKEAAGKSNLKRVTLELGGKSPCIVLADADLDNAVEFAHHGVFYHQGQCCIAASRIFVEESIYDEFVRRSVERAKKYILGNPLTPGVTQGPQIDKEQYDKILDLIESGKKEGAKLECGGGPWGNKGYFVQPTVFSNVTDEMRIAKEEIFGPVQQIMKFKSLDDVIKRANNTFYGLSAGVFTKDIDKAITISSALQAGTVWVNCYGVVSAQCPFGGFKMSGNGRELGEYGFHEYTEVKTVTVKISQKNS
Tau fibril ThT: qHTS for Inhibitors of Tau Fibril Formation, Thioflavin T Binding | Microtubule-associated protein tau (Homo sapiens), P10636 | recombinant tau K18 P301L, heparin-induced fibrillization, ThT fluorescence | Potency, µM (series often up to 57.4 µM), usual class: inhibitors | 2.1% of 270,000 active; also: nearly all actives have a fitted effect of over 55% in size
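Fibril formation assay: tau K18 P301L at 15 uM with trace Alexa 594 label, heparin inducer 20 uM, pH 7 sodium acetate buffer, 37 C for 6 hr; endpoint ThT signal.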
Tau FP inhib: qHTS for Inhibitors of Tau Fibril Formation, Fluorescence Polarization; Microtubule-associated protein tau (Homo sapiens), P10636; K18 P301L tau heparin fibrillization, Alexa594 FP, 6 h; Potency, µM (titrated, usually from 57.7 µM), hits mostly inhibitors; 0.39% of 280,000 active; AID 1468, 2008; also: nearly all actives have a fitted effect of over 55% in size
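K18 P301L tau (15 uM unlabeled/0.24 uM Alexa 594-labeled, final) + compound + heparin 20 uM final; 100 mM NaOAc pH 7; 6 hr 37 C; ThT 30 uM final added, 1 hr RT; FP ex 555/em 632 nm.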
Each line names hits and unclear results; the compound was inactive in the other large screens; ! = a repeat was not active. Unless noted, calls follow the shape of the dose curve; as a rule, active = well fitted curve in the direction sought with a large enough effect; inconclusive = small, poorly fitted or top-dose-only effect, or another doubt; inactive = no such curve, though single readings can be large; an effect the other way counts as inactive or inconclusive.

O=c1c(O)c(-c2ccc(O)cc2)oc2cc(O)cc(O)c12	HPGD block 28.2µM!, Tau fluor cs inconclusive, Tau fibril ThT 12.6µM (no result: NPSR antag)
CO[C@H]1COC(=O)[C@H](C)NC(=O)C/C=C\[C@@H](C)[C@H](OC)COC(=O)[C@@H](OCc2ccccc2)/C=C\[C@@H]1C	none (no result: HPGD block, NPSR antag)
C=CCn1c(C)c(C(C)=O)cc(NC(=O)c2ccccc2)c1=O	ALDH1A1 block inconclusive (no result: HPGD block)
CC(=O)Nc1ccc2nc(CN3CCN(Cc4ccc(F)cc4)C(CCO)C3)ccc2c1 (stereo unspecified)	ALDH1A1 block inconclusive, Tau fibril ThT inconclusive (no result: HPGD block)
CCOc1ccccc1-n1nnc(-c2nc(-c3ccccc3)no2)c1N	none (no result: HPGD block, NPSR antag, ALDH1A1 block)
O=S(=O)(c1ccc2nc(-c3ccccc3)[nH]c2c1)N1CCN(c2ccc(Cl)cc2)CC1	Tau fluor cs inconclusive, Tau FP inhib inconclusive
CCOc1ccc(C2CC(=O)NC(SCC(=O)OC)=C2C#N)cc1 (stereo unspecified)	none
CCOC(=O)c1c(NC(=O)CSc2nnc(-c3cccnc3)n2Cc2ccco2)sc(C)c1C	NPSR antag inconclusive, ALDH1A1 block 25µM, Tau fibril ThT inconclusive
COc1ccc2c3c(c(=O)oc2c1OCC(N)=O)CCCC3	HPGD block inconclusive, ALDH1A1 block inconclusive
CCc1cc(C(=O)NNC(=S)Nc2ccccc2C)cs1	ALDH1A1 block 25µM
CCC(=O)Nc1cc(ON=C(C)C)cc([N+](=O)[O-])c1	none
O=C(c1ccccc1)N1C(=O)C(c2ccccc2)Oc2ccccc21 (stereo unspecified)	none (no result: HPGD block, ALDH1A1 block)
CC1(C)CCC[C@@]2(C)C1CC[C@@](C)(O)[C@@H]2CC[C@@](C)(O)C1CO1 (stereo partly specified)	ALDH1A1 block inconclusive (no result: NPSR antag)
COc1ccc(C(=O)Nc2ccc(S(=O)(=O)Nc3cc(C)nc(C)n3)cc2)cc1OC	ALDH1A1 block 10µM (no result: HPGD block)
CNC(=O)C1CCN(Cc2cc3ccccc3n2Cc2cccc(C)c2)CC1	none (no result: HPGD block, NPSR antag, ALDH1A1 block)
CCCCCCn1c(C(C)NC(=O)c2ccco2)nc2ccccc21 (stereo unspecified)	ALDH1A1 block 5µM, Tau fibril ThT inconclusive
COC(=O)C1=C(CSc2nc3c(cc2C#N)CN(C)CC3)OC(N)=C(C#N)C1c1ccccc1F (stereo unspecified)	HPGD block inconclusive, Tau fluor cs inconclusive, NPSR antag inconclusive, ALDH1A1 block inconclusive, Tau fibril ThT 17.8µM, Tau FP inhib inconclusive
CCc1cc(C(=O)NNC(=S)Nc2cc(C)ccc2C)cs1	ALDH1A1 block inconclusive, Tau fibril ThT inconclusive
Cc1cc(C(=O)CN2C(=O)NC3(CCCc4ccccc43)C2=O)c(C)n1Cc1ccccc1 (stereo unspecified)	ALDH1A1 block inconclusive
O=C(O)c1ccc(NC2=C/C(=N/S(=O)(=O)c3ccccc3)c3ccccc3C2=O)cc1	Tau fluor cs inconclusive, NPSR antag inconclusive, ALDH1A1 block inconclusive, Tau fibril ThT 14µM, Tau FP inhib inconclusive (no result: HPGD block)
Cc1c(-c2ccccc2)sc(Br)c1C(=O)N1CCOCC1	HPGD block 1.6µM
COc1ccc2sc3ccccc3c(=O)c2c1	ALDH1A1 block inconclusive, Tau fibril ThT inconclusive
O=C(NCc1cccs1)c1ccc(CSc2nc3ccncc3n2Cc2ccccc2F)cc1	Tau fluor cs inconclusive (no result: HPGD block, NPSR antag, ALDH1A1 block)
CCCN(CCC)C(=S)NC(=O)c1ccc(-c2ccccc2)cc1	ALDH1A1 block inconclusive
CCN(CC)CCNC(=O)CCn1c(=O)c2cccn2c2cccnc21	none (no result: HPGD block, NPSR antag, ALDH1A1 block)
O=C(Nc1ccccc1)C1=C(c2ccccc2)S(=O)(=O)CCS1(=O)=O	NPSR antag inconclusive, ALDH1A1 block inconclusive, Tau fibril ThT 28µM, Tau FP inhib 22µM (no result: HPGD block)
O=C(c1ccc(Br)cc1)c1cc([N+](=O)[O-])ccc1N1CCCCC1	ALDH1A1 block 2.8µM
NC(=O)c1c(NC(=O)CN2CCCC2)sc2c1CCCC2	HPGD block inconclusive, ALDH1A1 block 17.8µM
